In PubChem BioAssay (NCI):
Compounds without any hit were thinned out: in the full panel of roughly 79,000, 15% have a hit. Values without a mark were called inactive. Calls of active or inactive are those of the source. Rule as the data show it: active = growth inhibition above about 70%; inactive = the rest.

Assay: NCI Yeast Anticancer Drug Screen. Data for the bub3 strain (AID 167)
Conditions: S. cerevisiae bub3 mutant strain, at 50.0 µM, stronger effect = higher value
How it was run: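 Inhibition values come from growth of compound-treated mutant yeast normalised to vehicle-treated controls.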

Compound	growth inhibition
O=[N+]([O-])c1ccc(O)c(C=NCCN=Cc2cc([N+](=O)[O-])ccc2O)c1.[Zn+2]	1.1%
O=S(=O)(F)c1ccccc1C[P+](c1ccccc1)(c1ccccc1)c1ccccc1	82.8% (active)
CC(=O)C(C(C)=O)C(C)=O.[Cr]	-16.1%
C/C=C\CC1(C/C=C/C)C(=O)NC(=O)NC1=O	-8.9%
SCCS	-27.7%
CSC(=S)N(C)c1nc(=[N+](C)C)ss1	-2.25%
OCC(S)CS (stereo not drawn)	9.55%
c1ccc2c(C3NCCc4[nH]cnc43)cccc2c1 (stereo not drawn)	-32%
COP(=O)(OC)C1(c2ccccc2)C2C3CCC(C3)C21 (stereo not drawn)	14.8%
c1ccc(P2c3ccccc3Oc3ccccc32)cc1	32.6%
O=C(O)C(F)F	-15.3%
CC(=O)C(CN1CCCCC1)C(c1ccccc1)c1c(O)c2ccccc2oc1=O (stereo not drawn)	33%
CC(C)(O)OC1COC(C2CS2)C1O (stereo not drawn)	29.6%
C=C1[C@@H](C)[C@H]2[C@H](Cc3ccccc3)NC(=O)[C@]23OC(=O)/C=C/[C@H](O)CCC[C@@H](C)C/C=C/[C@H]3[C@@H]1O	58.8%
[C-]#[O+].[C-]#[O+].[Ir].[O-]c1cccc2cccnc12	-13.2%
OC1CCN(C2(c3ccccc3)CCCCC2)CC1	-6.1%
CCC(=O)C(CC(C)[N+](C)(C)C)(c1ccccc1)c1ccccc1 (stereo not drawn)	-18.5%
[C-]#[N+]CS(=O)(=O)c1ccc(C)cc1	3.85%
CC1OC(OC2CCC3(C=O)C4CCC5(C)C(C6=CC(=O)OC6)CCC5(O)C4CCC3(O)C2)C(O)C(O)C1O (stereo not drawn)	-9.15%
COC(=O)C1=C(C)NC(C)=C2C(=O)Oc3ccccc3C12 (stereo not drawn)	-6.8%

Compound	growth inhibition
CC[N+](CC)(CC)CC#CC[N+](CC)(CC)CC	12.8%
OC1(c2ccccc2)N=C(c2ccccc2)c2ccccc2-n2cccc21 (stereo not drawn)	-0.95%
O=P(O)(O)SP(=O)(O)O.[Mn]	-11.7%
CC1(C)N=C(N)N=C(N)N1c1ccc(CCCCCCc2ccc(S(=O)(=O)F)cc2)cc1	99% (active)
O=C(O)CNCP(=O)(O)O	-46.8%
C/C=C1\C[C@@H]2C(OC)Nc3cc(O)c(OC)cc3C(=O)N2C1 (stereo partly drawn)	81.3% (active)
CC(=O)CP(=O)(O)O	10.1%
CCC1(C/C=C/Cl)C(=O)NC(=O)NC1=O	6.45%
Cc1nc2ccccc2c(=O)n1-c1ccccc1Cl	15.9%
N.N.N.N.N.N#Cc1nn[n-]n1.[Cl-].[Co+3]	12.3%
O=NNc1cnc2ccccc2n1	-38.2%
CC(=O)Nc1cc([As](C)(=O)O)ccc1O	-9.65%
COP(=O)(OC)C(O)C(Br)(Br)Br (stereo not drawn)	11.7%
COc1ccc(C(=O)O[C@H]2CC[C@@]3(C)[C@@H]4CC[C@H]5[C@]6(O)C[C@H](O)[C@@]7(O)[C@@H](CN8C[C@@H](C)CC[C@H]8[C@@]7(C)O)[C@]6(O)C[C@@]53OC24O)cc1OC	-28.8%
O=C1OC(=O)C2CC3C(CC12)C1(Cl)C(Cl)=C(Cl)C3(Cl)C1(Cl)Cl (stereo not drawn)	-17.4%
CNC(=O)N1CN(c2ccccc2)C2(CCN(Cc3ccccc3)CC2)C1=O	-10.4%
CCCCC(=O)[O-].N.N.N.N.N.[Co+3].[O-][Cl+3]([O-])([O-])[O-]	-0.3%
CCCCP(=O)(CCCC)CCCC.CCCCP(=O)(CCCC)CCCC.CCCCP(=O)(CCCC)CCCC.CCCCP(=O)(CCCC)CCCC.[Mn+2].[O-][Cl+3]([O-])([O-])O	-21.9%
Cc1ccc2[nH]cc(CCN)c2c1	-19.8%

Assay: NCI Yeast Anticancer Drug Screen. Data for the mlh1 rad18 strain (AID 175)
Conditions: S. cerevisiae mlh1 rad18 strain growth inhibition; at 50.0 µM; stronger effect = higher value
How it was run: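 Test agents were incubated with a yeast strain of defined genotype (DNA damage repair defect). Inhibition of growth was derived by comparison with vehicle-exposed cultures.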

Compound	growth inhibition
O=[N+]([O-])c1ccc(O)c(C=NCCN=Cc2cc([N+](=O)[O-])ccc2O)c1.[Zn+2]	23.4%
O=S(=O)(F)c1ccccc1C[P+](c1ccccc1)(c1ccccc1)c1ccccc1	91% (active)
CC(=O)C(C(C)=O)C(C)=O.[Cr]	6.45%
C/C=C\CC1(C/C=C/C)C(=O)NC(=O)NC1=O	1.25%
SCCS	-25.7%
CSC(=S)N(C)c1nc(=[N+](C)C)ss1	27.3%
OCC(S)CS (stereo not drawn)	-13.4%
c1ccc2c(C3NCCc4[nH]cnc43)cccc2c1 (stereo not drawn)	4.65%
COP(=O)(OC)C1(c2ccccc2)C2C3CCC(C3)C21 (stereo not drawn)	17.8%
c1ccc(P2c3ccccc3Oc3ccccc32)cc1	37%
O=C(O)C(F)F	-3.15%
CC(=O)C(CN1CCCCC1)C(c1ccccc1)c1c(O)c2ccccc2oc1=O (stereo not drawn)	9.55%
CC(C)(O)OC1COC(C2CS2)C1O (stereo not drawn)	-22.4%
C=C1[C@@H](C)[C@H]2[C@H](Cc3ccccc3)NC(=O)[C@]23OC(=O)/C=C/[C@H](O)CCC[C@@H](C)C/C=C/[C@H]3[C@@H]1O	58.5%
[C-]#[O+].[C-]#[O+].[Ir].[O-]c1cccc2cccnc12	-4.8%
OC1CCN(C2(c3ccccc3)CCCCC2)CC1	0.15%
CCC(=O)C(CC(C)[N+](C)(C)C)(c1ccccc1)c1ccccc1 (stereo not drawn)	6.5%
[C-]#[N+]CS(=O)(=O)c1ccc(C)cc1	1.4%
CC1OC(OC2CCC3(C=O)C4CCC5(C)C(C6=CC(=O)OC6)CCC5(O)C4CCC3(O)C2)C(O)C(O)C1O (stereo not drawn)	-4.3%
COC(=O)C1=C(C)NC(C)=C2C(=O)Oc3ccccc3C12 (stereo not drawn)	1.4%

Compound	growth inhibition
CC[N+](CC)(CC)CC#CC[N+](CC)(CC)CC	6.1%
OC1(c2ccccc2)N=C(c2ccccc2)c2ccccc2-n2cccc21 (stereo not drawn)	-1.3%
O=P(O)(O)SP(=O)(O)O.[Mn]	-16.1%
CC1(C)N=C(N)N=C(N)N1c1ccc(CCCCCCc2ccc(S(=O)(=O)F)cc2)cc1	99.4% (active)
O=C(O)CNCP(=O)(O)O	-20%
C/C=C1\C[C@@H]2C(OC)Nc3cc(O)c(OC)cc3C(=O)N2C1 (stereo partly drawn)	31.7%
CC(=O)CP(=O)(O)O	-6.35%
CCC1(C/C=C/Cl)C(=O)NC(=O)NC1=O	-29.1%
Cc1nc2ccccc2c(=O)n1-c1ccccc1Cl	9.8%
N.N.N.N.N.N#Cc1nn[n-]n1.[Cl-].[Co+3]	12.9%
O=NNc1cnc2ccccc2n1	12.2%
CC(=O)Nc1cc([As](C)(=O)O)ccc1O	-1.85%
COP(=O)(OC)C(O)C(Br)(Br)Br (stereo not drawn)	23.8%
COc1ccc(C(=O)O[C@H]2CC[C@@]3(C)[C@@H]4CC[C@H]5[C@]6(O)C[C@H](O)[C@@]7(O)[C@@H](CN8C[C@@H](C)CC[C@H]8[C@@]7(C)O)[C@]6(O)C[C@@]53OC24O)cc1OC	-5.15%
O=C1OC(=O)C2CC3C(CC12)C1(Cl)C(Cl)=C(Cl)C3(Cl)C1(Cl)Cl (stereo not drawn)	3%
CNC(=O)N1CN(c2ccccc2)C2(CCN(Cc3ccccc3)CC2)C1=O	-4.1%
CCCCC(=O)[O-].N.N.N.N.N.[Co+3].[O-][Cl+3]([O-])([O-])[O-]	-16%
CCCCP(=O)(CCCC)CCCC.CCCCP(=O)(CCCC)CCCC.CCCCP(=O)(CCCC)CCCC.CCCCP(=O)(CCCC)CCCC.[Mn+2].[O-][Cl+3]([O-])([O-])O	-17.9%
Cc1ccc2[nH]cc(CCN)c2c1	-27.5%
